# Measurements taken from article doi:10.1101/2024.03.05.583629.
# Target: pT7_6His-AlfaTag-HOXD13 (human, UniProt P35453 263-343)
# Assay: PADIT-seq
# Settings: dsDNA, one strand shown
# pT7_6His-AlfaTag-HOXD13, sequence (P35453 263-343): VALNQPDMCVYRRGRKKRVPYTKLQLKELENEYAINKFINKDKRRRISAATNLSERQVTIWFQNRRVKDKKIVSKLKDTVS
row,Sequence,binding signal
1,CTCGAGGATATCAAGATCTGGCCTCGGCCCCATAAAAGGAACCTCTAGCTAGCCGACTCACTATAGGGATAATCGCCCTGAGCAAAGACC,2.77 ± 0.0828 log2FC
2,CTCGAGGATATCAAGATCTGGCCTCGGCCGCTTAAAAGGAACCTCTAGCTAGCCGACTCACTATAGGGATAATCGCCCTGAGCAAAGACC,0.46 ± 0.0911 log2FC
3,CTCGAGGATATCAAGATCTGGCCTCGGCCGAGTAAAAGGAACCTCTAGCTAGCCGACTCACTATAGGGATAATCGCCCTGAGCAAAGACC,0.186 ± 0.114 log2FC
4,CTCGAGGATATCAAGATCTGGCCTCGGCCTTTTACTTGGAACCTCTAGCTAGCCGACTCACTATAGGGATAATCGCCCTGAGCAAAGACC,0.95 ± 0.0821 log2FC
5,CTCGAGGATATCAAGATCTGGCCTCGGCGACCTAAAAGGAACCTCTAGCTAGCCGACTCACTATAGGGATAATCGCCCTGAGCAAAGACC,-0.787 ± 0.0956 log2FC
6,CTCGAGGATATCAAGATCTGGCCTCGGCCCCTGGGCGGGAACCTCTAGCTAGCCGACTCACTATAGGGATAATCGCCCTGAGCAAAGACC,-0.981 ± 0.122 log2FC
7,CTCGAGGATATCAAGATCTGGCCTCGGCCTTGTAAAAGGAACCTCTAGCTAGCCGACTCACTATAGGGATAATCGCCCTGAGCAAAGACC,2.9 ± 0.088 log2FC
8,CTCGAGGATATCAAGATCTGGCCTCGGCTTTTTAATAGGAACCTCTAGCTAGCCGACTCACTATAGGGATAATCGCCCTGAGCAAAGACC,2.75 ± 0.0795 log2FC
9,CTCGAGGATATCAAGATCTGGCCTCGGCAATCTAAAAGGAACCTCTAGCTAGCCGACTCACTATAGGGATAATCGCCCTGAGCAAAGACC,-0.296 ± 0.111 log2FC
10,CTCGAGGATATCAAGATCTGGCCTCGGCCTTTTAGACGGAACCTCTAGCTAGCCGACTCACTATAGGGATAATCGCCCTGAGCAAAGACC,-0.199 ± 0.091 log2FC
11,CTCGAGGATATCAAGATCTGGCCTCGGCCTTTTACATGGAACCTCTAGCTAGCCGACTCACTATAGGGATAATCGCCCTGAGCAAAGACC,1.85 ± 0.0771 log2FC
12,CTCGAGGATATCAAGATCTGGCCTCGGCGTTTTACGAGGAACCTCTAGCTAGCCGACTCACTATAGGGATAATCGCCCTGAGCAAAGACC,3.47 ± 0.133 log2FC
13,CTCGAGGATATCAAGATCTGGCCTCGGCTTTTTATGTGGAACCTCTAGCTAGCCGACTCACTATAGGGATAATCGCCCTGAGCAAAGACC,2.89 ± 0.0872 log2FC
14,CTCGAGGATATCAAGATCTGGCCTCGGCGGGCCACGCGGAACCTCTAGCTAGCCGACTCACTATAGGGATAATCGCCCTGAGCAAAGACC,-1.1 ± 0.106 log2FC
15,CTCGAGGATATCAAGATCTGGCCTCGGCAGAGTAAAAGGAACCTCTAGCTAGCCGACTCACTATAGGGATAATCGCCCTGAGCAAAGACC,0.253 ± 0.1 log2FC
16,CTCGAGGATATCAAGATCTGGCCTCGGCGGCGTAAAAGGAACCTCTAGCTAGCCGACTCACTATAGGGATAATCGCCCTGAGCAAAGACC,0.246 ± 0.0968 log2FC
17,CTCGAGGATATCAAGATCTGGCCTCGGCGTTTTAGATGGAACCTCTAGCTAGCCGACTCACTATAGGGATAATCGCCCTGAGCAAAGACC,0.145 ± 0.106 log2FC
18,CTCGAGGATATCAAGATCTGGCCTCGGCCTTTTACAGGGAACCTCTAGCTAGCCGACTCACTATAGGGATAATCGCCCTGAGCAAAGACC,2.83 ± 0.0828 log2FC
19,CTCGAGGATATCAAGATCTGGCCTCGGCATTTTATGAGGAACCTCTAGCTAGCCGACTCACTATAGGGATAATCGCCCTGAGCAAAGACC,3.3 ± 0.0767 log2FC
20,CTCGAGGATATCAAGATCTGGCCTCGGCCTTTTACACGGAACCTCTAGCTAGCCGACTCACTATAGGGATAATCGCCCTGAGCAAAGACC,1.93 ± 0.075 log2FC
21,CTCGAGGATATCAAGATCTGGCCTCGGCGCTATAAAAGGAACCTCTAGCTAGCCGACTCACTATAGGGATAATCGCCCTGAGCAAAGACC,2.83 ± 0.0721 log2FC
22,CTCGAGGATATCAAGATCTGGCCTCGGCTTTTTATAGGGAACCTCTAGCTAGCCGACTCACTATAGGGATAATCGCCCTGAGCAAAGACC,3.37 ± 0.0926 log2FC
23,CTCGAGGATATCAAGATCTGGCCTCGGCGTTTTACTCGGAACCTCTAGCTAGCCGACTCACTATAGGGATAATCGCCCTGAGCAAAGACC,0.701 ± 0.0889 log2FC
24,CTCGAGGATATCAAGATCTGGCCTCGGCTTTTTAAAGGGAACCTCTAGCTAGCCGACTCACTATAGGGATAATCGCCCTGAGCAAAGACC,2.54 ± 0.0796 log2FC
25,CTCGAGGATATCAAGATCTGGCCTCGGCCTTTTATTGGGAACCTCTAGCTAGCCGACTCACTATAGGGATAATCGCCCTGAGCAAAGACC,3.44 ± 0.0778 log2FC
26,CTCGAGGATATCAAGATCTGGCCTCGGCCTATTAAAAGGAACCTCTAGCTAGCCGACTCACTATAGGGATAATCGCCCTGAGCAAAGACC,3.05 ± 0.0763 log2FC
